The entries come from a sample that favours hits as a whole.
Pf Dd2 inh – qHTS Primary assay for Inhibitors of Plasmodium falciparum Dd2 growth in vitro; P. falciparum Dd2 growth, SYBR Green, 72 h; Potency, µM (highest dose often 28.9 µM), for the others: at the highest dose activity, negative = inhibition, actives largely listed as inhibitors; 120,000 tested, 4.3% active; active = well fitted inhibition curve with a large enough effect;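 also: plate controls were DMSO vehicle for no effect and reference drug for full effect; nearly all actives have a fitted effect of over 65% in size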
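Readout: SYBR Green fluorescence, 485 nm excitation, 535 nm emission, after ~16 h lysis at 37C. Before that, Dd2-infected red cells (2.5% hematocrit) grew 72 h with compound, 29 uM top final concentration.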
* = called active by the depositor; i = inactive; [ ] = dose if it differs, or a comment. Potency is read from the fitted curve at half-maximal effect.

SMILES	Pf Dd2 inh
O=C(Nc1ccc2c(N3CCCC3)ncnc2c1)c1cc(F)ccc1F	3.2µM*
O=C(Nc1ncc(-c2cccc(F)c2)c2c1OCC2)c1c[nH]c2ccccc12	8%[44.1 µM]
CCN(Cc1ccncc1)Cc1cn(-c2ccccc2)nn1	-15%
Cc1nc(CC2CCN(Cc3cc4n(n3)CCNC4)CC2)no1	-5%
CN1c2cc(C(=O)NCc3ccc(F)c(Cl)c3)ccc2C(=O)N2CCCCC21 (stereo not drawn)	i
COc1cc(Cl)c(C)cc1NC(=O)CN1C(=O)NC2(CCOCC2)C1=O	-28%
CCOC(=O)C1(Cc2ccc(OC)cc2)CCN(C(=O)c2cccc(Cl)c2)CC1	i
COc1ccc(OC)c(NC(=O)CCC2CCN(C(=O)c3ccccc3)CC2)c1	-12%
c1cc(-c2ccnc3nc(C4CCCCC4)nn23)ccn1	-16%
Cc1ncc2c(n1)C[C@@H]1CC[C@H]2N1C(=O)CC1CCCCC1	-16%
CCOc1ccc(-c2cc3nc(C4CCN(C(=O)OC(C)(C)C)CC4)c(C(=O)Nc4cccc(Cl)c4C)cn3n2)cc1	5µM*
COCC(=O)N1CC[C@@H](CC(=O)O)[C@@H](CCN2CCN(c3ccccc3)CC2)C1	13%[44.1 µM]
CC(=O)c1ccc(N2CCN(S(=O)(=O)c3ccc4[nH]c5c(c4c3)CCCCC5)CC2)cc1	i
CCCNC(=O)N1CC(Oc2cccc(-c3nc(-c4ccccc4)no3)c2)C1	2µM*
COc1ccccc1N1CCN(C(=O)c2cc(-c3ccccc3O)on2)CC1	10%
CN1CCN(Cc2ccc(Nc3cnc4ccc(N5CCOCC5)nn34)cc2)CC1	-20%[44.1 µM]
CS(=O)(=O)N1CC(c2nc(Cc3ccccc3)no2)C1	-17%
Cc1ccc(-n2nc3c(N4CCC(C(=O)NCCc5ccccc5)CC4)nnc(C)c3c2C)cc1	6.3µM*
Cc1ccc2c(n1)N(C)[C@H](CO)CCN(Cc1cn(C)c3ccccc13)C2	11µM*
CC(C)CCNC(=O)c1nn(C)c2c1CSc1ccccc1-2	-20%
Cc1ccc(C(=O)N2CCC3(CC2)CC(N(Cc2ccccc2)C2CC2)CCO3)s1 (stereo not drawn)	1.6µM*
CN(C)c1ccc(-c2nc(C3CC(=O)N(c4ccc(Cl)cc4)C3)no2)cc1 (stereo not drawn)	57%
COC[C@@H]1CN(Cc2cc(C)nn2C)C[C@H]1c1nc(C2CC2)no1	5%
COc1ccc(CC(=O)N2C3CCCC2CC(=O)C3)cc1	12%[44.1 µM]
CCC(=O)NCCc1sc2nc(-c3ccc(OC)cc3)nn2c1C	-6%
SMILES	Pf Dd2 inh
CN(C)c1nc2c(c(=O)[nH]1)CCN(C(=O)CCCS(N)(=O)=O)C2	-5%
CC(=O)N1C[C@H](NC(=O)c2cc3c(n(C)c2=O)CCCC3)[C@@H](C2CC2)C1	-14%
CN1CCN(CCc2noc(C3CCCCCN3C)n2)CC1 (stereo not drawn)	5%
COc1cccc(CC(=O)N2CCCCCCNC(=O)[C@H]3CCC[C@H]32)c1	-27%
Cc1noc(-c2cn(C3CCN(C(=O)c4ccc(F)c(F)c4)CC3)nn2)n1	-7%
COC(=O)c1ccccc1NC(=O)Cn1cccc1-c1nc(-c2ccc(OC)c(F)c2)no1	16%
COc1cc(C)c(C)cc1S(=O)(=O)N1CC(C)(C)[C@@](C)(O)C1	-6%
COc1cccc(N2C(=O)NC(=NC3CCCC3)C23CCN(CC2CC2)C3)c1 (stereo not drawn)	-7%
COc1ccccc1CC(=O)N1CC[C@@H]2NC(=O)[C@H]3C[C@H](NC(=O)C4CC4)CN3C(=O)[C@H]21	-7%[44.1 µM]
Cn1nnc(-c2cccc(NC(=O)C[C@H]3NC(=O)c4ccccc4NC3=O)c2)n1	-21%
COc1ccc(N2CCN(CCCNC(=O)Cn3c(-c4cccs4)cc4ccccc43)CC2)cc1	11µM*
COc1ccc(C(=O)N2CCc3ccc(C(=O)NCc4ccccc4C)cc32)cc1	i
O=C1CCN(CC2CC2)CCCC(c2nc(-c3cccnc3)no2)CCN1 (stereo not drawn)	i
O=C(CC1C=CS(=O)(=O)C1)N1CCn2nc(Cc3ccccc3)cc2C1 (stereo not drawn)	-20%
CN(Cc1cccc(C(F)(F)F)c1)C(=O)c1ccccc1	i
Cc1cn2nc(C(=O)Nc3cccc(F)c3C)cc2c(N(C)Cc2ccccc2)n1	-3%
O[C@@H]1C[C@@H](c2nc(Cc3ccccc3)no2)N(Cc2ccc(F)cc2)C1	i
c1ccc(OCc2nc(C3CCCNC3)no2)cc1 (stereo not drawn)	5.6µM*
CC(C)C(=O)N1CCC(N2CC3CC(C2)[C@H]2CCCC(=O)N2C3)CC1 (stereo partly drawn)	3%
Cc1nn(C)c(C)c1-c1cc(C(=O)N2C[C@@H](N(C)C)[C@H](C(C)C)C2)n(C)n1	7%
Cc1cc(C(=O)N2CCCC(c3nn[nH]n3)C2)nn1C (stereo not drawn)	35%
COCCOCC1(CNCc2c(C)noc2C)C[C@@H](O)[C@@H](O)C1 (stereo partly drawn)	0%[44.1 µM]
CCOCCOC1CCN(C(=O)c2ccc(F)cc2)CC1	27%
O=S(=O)(c1ccc(F)cc1)N1CCC(OC2CCN(Cc3ccccc3)CC2)CC1	i
CCOc1ccc(CN2CCCC(COc3ccccc3C(=O)NC(C)C)C2)cc1 (stereo not drawn)	-1%
SMILES	Pf Dd2 inh
COc1ccccc1N1CCN([C@H]2[C@@H]3OC[C@@H](O3)[C@@H](NCc3ccncc3)[C@@H]2O)CC1	-7%[44.1 µM]
CCOc1ccc(C(=O)Nc2ccc(-n3nncc3-c3ccc(OC)cc3)cc2)cc1	92%
CC(C)(N)C(=O)N1CCCC(N2CCN(c3ccc(F)cc3)CC2)C1 (stereo not drawn)	-27%
CCCS(=O)(=O)N1CCC(Oc2ccc(-c3noc(CC)n3)cc2)C1 (stereo not drawn)	26%[5.79 µM]
Cc1noc2c(NCCN3CCOCC3)cc(-c3ccc(Cl)cc3)nc12	-13%[44.1 µM]
O=C(Cc1ccsc1)Nc1cccc(-c2nnc3n2CCCC3)c1	8.9µM*
CCc1ccc(NC(=O)c2ccc(Cn3nc(N4CCN(c5ccccc5)CC4)ccc3=O)o2)cc1	11µM*
CC(=O)N1CCc2nn(CC(=O)Nc3ccc(Cl)cc3F)c(=O)cc2C1	6%
COc1ccc(CNC(=O)Cn2c(N3CCc4ccccc4C3)nc(C)cc2=O)cc1	8.9µM*
Cc1ccc(-n2nc3n(c2=O)CCN(C(=O)c2ccc(Cl)nc2)C3)cc1	-17%
CCOC(=O)C1(Cc2ccc(F)cc2F)CCCN(C(=O)c2c(C)nc3ncccn23)C1 (stereo not drawn)	-12%
Cn1nccc1C(=O)N1CCOc2ccc(CN3CCc4ccccc4C3)cc2C1	-7%
CCOCC(=O)N1CCN(Cc2ccc(=O)n(CC3CC3)c2)CC1	3%
COCCNc1ncccc1-c1noc([C@@H]2CCCN2C2CCN(C)CC2)n1	-9%[44.1 µM]
C=Cc1ccc(CSc2nc(-c3ccc(C)cc3)nc3c2Cc2c(CO)cnc(C)c2O3)cc1	2.8µM*
O=C(Nc1ccc(C(F)(F)F)cc1)C(Cc1ccccc1)n1cccc1 (stereo not drawn)	14µM*
Cc1ccc(CCNc2ncnc3onc(-c4ccc(F)cc4)c23)cc1	106%
CN1CCCN(C(=O)CCC[C@@H]2[C@H]3CCCN4CCC[C@@H](CN2C)[C@@H]34)CC1	i
CCS(=O)(=O)N1CCC2(CC1)CN(Cc1ccc(OC)cc1)C2=O	9%
COCc1ccc2c(c1)c(OC(C)(C)C(=O)NCCCn1ccnc1)nn2Cc1ccccc1	-13%
Cn1nccc1C(=O)N1CCC2(CC1)OCCN(Cc1ccccc1F)C2=O	-8%[44.1 µM]
CC(C)CNC(=O)c1ccc2c(c1)C1(CCN(C)C1)CN2CC1CC1 (stereo not drawn)	i
